Measured values from paper PMC11006913.
Numbering of substitutions follows the chain as printed.

Tests used:
Assay in all cases: PBM; 200 nM protein, PBS
Conditions in all cases: dsDNA, one strand shown
[1] = target: NKX2-5 (Homo sapiens, UniProt P52952 125-210, R139K)
[2] = target: T1, NKX2-4 (Homo sapiens, UniProt Q9H2Z4 175-261, P217L)
T1 sequence: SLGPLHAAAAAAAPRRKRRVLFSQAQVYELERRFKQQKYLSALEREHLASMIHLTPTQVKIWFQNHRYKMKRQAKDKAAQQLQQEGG

[3] = target: T2, NKX2-4 (Homo sapiens, UniProt Q9H2Z4 175-261, T231S)
T2 sequence: T1 sequence with L43P, T57S

[4] = target: T3, NKX2-4 (Homo sapiens, UniProt Q9H2Z4 175-261)
T3 sequence: T1 sequence with L43P

[5] = target: T4, NKX2-6 (Homo sapiens, UniProt A6NCS4 118-204, R150C)
T4 sequence: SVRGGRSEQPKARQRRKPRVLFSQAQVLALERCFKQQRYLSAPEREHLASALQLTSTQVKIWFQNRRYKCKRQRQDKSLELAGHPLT

[6] = target: T5, NKX2-6 (Homo sapiens, UniProt A6NCS4 118-204)
T5 sequence: T4 sequence with C33R

[7] = target: T6, NKX2-4 (Homo sapiens, UniProt Q9H2Z4 175-261, R246Q)
T6 sequence: T1 sequence with L43P, R72Q

[8] = target: T7, NKX2-6 (Homo sapiens, UniProt A6NCS4 118-204, F151L)
T7 sequence: T4 sequence with C33R, F34L

[9] = target: NKX3-2 (Homo sapiens, UniProt P78367 192-278, P234S)
NKX3-2 (Homo sapiens, UniProt P78367 192-278, P234S), sequence (P78367 192-278 P234S): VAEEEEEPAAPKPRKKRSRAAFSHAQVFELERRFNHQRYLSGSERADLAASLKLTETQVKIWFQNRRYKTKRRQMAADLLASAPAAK

[10] = target: NKX2-5 (Homo sapiens, UniProt P52952 125-210)
NKX2-5 (Homo sapiens, UniProt P52952 125-210), sequence (P52952 125-210): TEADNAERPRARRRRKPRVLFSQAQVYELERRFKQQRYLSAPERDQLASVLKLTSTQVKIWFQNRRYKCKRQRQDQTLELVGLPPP

[11] = target: NKX3-2 (Homo sapiens, UniProt P78367 192-278)
NKX3-2 (Homo sapiens, UniProt P78367 192-278), sequence (P78367 192-278): as the sequence (P78367 192-278 P234S) above, with S43P counted along it

NKX2-5 (Homo sapiens, UniProt P52952 125-210, R139K), sequence (P52952 125-210 R139K): as the sequence (P52952 125-210) above, with R15K counted along it

Sequence | binding signal [1] | binding signal [2] | binding signal [3] | binding signal [4] | binding signal [5] | binding signal [6] | binding signal [7] | binding signal [8] | binding signal [9] | binding signal [10] | binding signal [11]
CACTTATG | 13 upbm affinity estimate (log intensity, higher = more binding, comparable within an allelic series) | 12.6 upbm affinity estimate (log intensity, higher = more binding, comparable within an allelic series) | 13 upbm affinity estimate (log intensity, higher = more binding, comparable within an allelic series) | 12.5 upbm affinity estimate (log intensity, higher = more binding, comparable within an allelic series) | 12.2 upbm affinity estimate (log intensity, higher = more binding, comparable within an allelic series) | 13.8 upbm affinity estimate (log intensity, higher = more binding, comparable within an allelic series) | 13.1 upbm affinity estimate (log intensity, higher = more binding, comparable within an allelic series) | 11.2 upbm affinity estimate (log intensity, higher = more binding, comparable within an allelic series) | 12.8 upbm affinity estimate (log intensity, higher = more binding, comparable within an allelic series) | 13 upbm affinity estimate (log intensity, higher = more binding, comparable within an allelic series) | 12.9 upbm affinity estimate (log intensity, higher = more binding, comparable within an allelic series)
GCACTTCA | 12.5 upbm affinity estimate (log intensity, higher = more binding, comparable within an allelic series) | 12.6 upbm affinity estimate (log intensity, higher = more binding, comparable within an allelic series) | 13 upbm affinity estimate (log intensity, higher = more binding, comparable within an allelic series) | 12.5 upbm affinity estimate (log intensity, higher = more binding, comparable within an allelic series) | 11.7 upbm affinity estimate (log intensity, higher = more binding, comparable within an allelic series) | 13.3 upbm affinity estimate (log intensity, higher = more binding, comparable within an allelic series) | 13.2 upbm affinity estimate (log intensity, higher = more binding, comparable within an allelic series) | 11.1 upbm affinity estimate (log intensity, higher = more binding, comparable within an allelic series) | 12.6 upbm affinity estimate (log intensity, higher = more binding, comparable within an allelic series) | 12.4 upbm affinity estimate (log intensity, higher = more binding, comparable within an allelic series) | 12.6 upbm affinity estimate (log intensity, higher = more binding, comparable within an allelic series)
AAGTGGTC | 12.6 upbm affinity estimate (log intensity, higher = more binding, comparable within an allelic series) | 12.4 upbm affinity estimate (log intensity, higher = more binding, comparable within an allelic series) | 12.8 upbm affinity estimate (log intensity, higher = more binding, comparable within an allelic series) |  | 11.8 upbm affinity estimate (log intensity, higher = more binding, comparable within an allelic series) | 13.4 upbm affinity estimate (log intensity, higher = more binding, comparable within an allelic series) |  | 10.5 upbm affinity estimate (log intensity, higher = more binding, comparable within an allelic series) | 12.9 upbm affinity estimate (log intensity, higher = more binding, comparable within an allelic series) | 12.6 upbm affinity estimate (log intensity, higher = more binding, comparable within an allelic series) | 12.9 upbm affinity estimate (log intensity, higher = more binding, comparable within an allelic series)
CCTCTTAA | 12.3 upbm affinity estimate (log intensity, higher = more binding, comparable within an allelic series) | 12.4 upbm affinity estimate (log intensity, higher = more binding, comparable within an allelic series) | 12.7 upbm affinity estimate (log intensity, higher = more binding, comparable within an allelic series) | 12.3 upbm affinity estimate (log intensity, higher = more binding, comparable within an allelic series) |  | 13.4 upbm affinity estimate (log intensity, higher = more binding, comparable within an allelic series) | 12.9 upbm affinity estimate (log intensity, higher = more binding, comparable within an allelic series) | 10.5 upbm affinity estimate (log intensity, higher = more binding, comparable within an allelic series) |  | 12.3 upbm affinity estimate (log intensity, higher = more binding, comparable within an allelic series) | 
CCAGCCAG | 8.68 upbm affinity estimate (log intensity, higher = more binding, comparable within an allelic series) |  |  |  |  |  |  |  |  | 8.64 upbm affinity estimate (log intensity, higher = more binding, comparable within an allelic series) | 
ACACTTGA | 13 upbm affinity estimate (log intensity, higher = more binding, comparable within an allelic series) | 12.7 upbm affinity estimate (log intensity, higher = more binding, comparable within an allelic series) | 13.2 upbm affinity estimate (log intensity, higher = more binding, comparable within an allelic series) | 12.6 upbm affinity estimate (log intensity, higher = more binding, comparable within an allelic series) | 12 upbm affinity estimate (log intensity, higher = more binding, comparable within an allelic series) | 13.9 upbm affinity estimate (log intensity, higher = more binding, comparable within an allelic series) | 13.4 upbm affinity estimate (log intensity, higher = more binding, comparable within an allelic series) | 11.4 upbm affinity estimate (log intensity, higher = more binding, comparable within an allelic series) |  | 12.9 upbm affinity estimate (log intensity, higher = more binding, comparable within an allelic series) | 
ACACTTCA | 12.3 upbm affinity estimate (log intensity, higher = more binding, comparable within an allelic series) | 12.6 upbm affinity estimate (log intensity, higher = more binding, comparable within an allelic series) | 13 upbm affinity estimate (log intensity, higher = more binding, comparable within an allelic series) | 12.5 upbm affinity estimate (log intensity, higher = more binding, comparable within an allelic series) |  | 13.3 upbm affinity estimate (log intensity, higher = more binding, comparable within an allelic series) | 13.1 upbm affinity estimate (log intensity, higher = more binding, comparable within an allelic series) | 10.8 upbm affinity estimate (log intensity, higher = more binding, comparable within an allelic series) |  | 12.3 upbm affinity estimate (log intensity, higher = more binding, comparable within an allelic series) | 
